# Screening data: PubChem BioAssay, National Center for Advancing Translational Sciences (NCATS)
# Compounds with a hit are over-represented: about 19% of the library has one in this group of screens.
# IL-1B inflam inh = inhibitors of inflammasome signaling (IL-1 beta secretion); THP-1 LPS/ATP IL-1B secretion, AlphaLISA, 16 h; hits give low values; activity change, % at 57.5 µM; AID 743279; 360,000 compounds, 4.7% hits; in the data active means activity change below about -50%; inconclusive means mostly about -30% to -49%; further: on the % scale 0 is the no-effect control and ±100 the full control effect
#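 THP-1 cells pretreated 1 hr with compounds (up to 57.5 uM final), then stimulated with LPS (250 ng/mL final) plus ATP (1.25 mM final); secreted IL-1B measured by AlphaLISA after 16 hr, decreased signal indicating inhibition.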
# HepG2 viability = counter-screen for TGF-b inhibitors: cytotoxicity in HepG2 cells; 410,000 compounds, 0.76% hits; HepG2 CAGA-GFP viability, ATP luminescence, 18 h; Potency, µM (highest dose often 46.1 µM), without a hit: at the top dose activity change, negative = cytotoxicity, actives largely listed as cytotoxic; further: potency means the concentration at half of the fitted maximal effect
#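 HepG2 CAGA-GFP cells (1000/well, DMEM with 1% FBS) received compound, then TGF-beta at 500 pg/mL final, and were incubated 18 hours at 37 degrees C. Viability was read by CellTiter-Glo luminescence. Media-only wells were set as complete cell-killing and DMSO as no toxicity.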
# S-ASM inh = inhibitors of human secretory acid sphingomyelinase | P17405 | placental ASM, HMU-PC fluorogenic substrate, 60 min | Potency, µM (top dose mostly 57.5 µM), inactives show at the highest dose activity change, negative = inhibition, most hits filed as inhibitors | 340,000 compounds, 0.006% hits; further: potency means the concentration at half of the fitted maximal effect
# Target sequence (P17405 47-631 limits assumed): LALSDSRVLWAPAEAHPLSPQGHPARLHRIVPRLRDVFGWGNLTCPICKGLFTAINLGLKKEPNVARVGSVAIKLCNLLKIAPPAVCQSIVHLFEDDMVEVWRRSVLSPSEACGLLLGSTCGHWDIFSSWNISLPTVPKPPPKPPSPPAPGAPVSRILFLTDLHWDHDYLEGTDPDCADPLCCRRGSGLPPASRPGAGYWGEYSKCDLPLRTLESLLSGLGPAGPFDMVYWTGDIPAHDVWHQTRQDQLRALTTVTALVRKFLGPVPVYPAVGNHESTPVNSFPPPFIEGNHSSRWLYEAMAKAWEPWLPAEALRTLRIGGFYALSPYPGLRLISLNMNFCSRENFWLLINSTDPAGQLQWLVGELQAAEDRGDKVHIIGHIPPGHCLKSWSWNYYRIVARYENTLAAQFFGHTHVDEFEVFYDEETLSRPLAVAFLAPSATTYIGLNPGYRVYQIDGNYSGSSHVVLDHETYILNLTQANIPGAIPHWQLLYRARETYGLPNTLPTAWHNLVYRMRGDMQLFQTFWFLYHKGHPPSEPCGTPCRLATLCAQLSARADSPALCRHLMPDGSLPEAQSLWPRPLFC
#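 Steps: dispense placental human ASM, pin compound, wait 10 min at room temperature, add HMU-PC0 substrate at 9 uM final, incubate 60 min at 37 °C, add stop solution raising pH to 10, read fluorescence.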
# TDP1 cell noCPT = qHTS for Inhibitors of human tyrosyl-DNA phosphodiesterase 1 (TDP1): qHTS in cells in absence of CPT | AID 686978, 2013 | 420,000 compounds, 15% hits | DT40 Tdp1-/- hTDP1 cells, no CPT, ATP luminescence, 48 h | Potency, µM (highest dose often 46.2 µM), inactives show at the highest dose activity change, negative = growth inhibition, hits mostly inhibitors; further: potency means the concentration at half of the fitted maximal effect; on the % scale 0 is the no-effect control and ±100 the full control effect; nearly all actives have a fitted effect of over 55% in size
#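 Camptothecin absent (DMSO only). Human TDP1-complemented DT40 knockout cells, 400 cells/well, 37 °C for minimum 48 hr; ATP measured via CellTiter-Glo, 30 min dark incubation, luminescence.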
# TGFb SMAD3 inh = TGF-b pathway inhibition; HepG2 CAGA-GFP TGF-b/SMAD3 reporter, GFP fluorescence, 18 h; TGF-beta stimulated, 500 pg/mL final; Potency, µM (highest dose often 46.1 µM), for the others: at the highest dose activity, negative = inhibition, most hits filed as inhibitors; 410,000 compounds, 1.2% hits; AID 588855; further: potency means the concentration at half of the fitted maximal effect; on the % scale 0 is the no-effect control and ±100 the full control effect; nearly all actives have a fitted effect of over 65% in size
#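 Read-out: total well GFP (ex488/em500-530) summed from mean per-cell fluorescence. Cells: HEPG2 CAGA-GFP, 1% FBS DMEM, 18 h at 37 degrees C with 500 pg/mL final TGF-beta. Unstimulated wells served as the full-inhibition control; stimulated DMSO wells = 0%.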
# TDP1 cell CPT = DT40-hTDP1 cell growth loss with CPT; AID 686979; chicken DT40 Tdp1-/-;hTDP1 cells + 20 nM CPT, ATP luminescence, 48 h; 420,000 compounds, 12% hits; Potency, µM (highest dose often 46.2 µM), for the others: at the top dose activity change, negative = growth inhibition, actives largely listed as inhibitors; further: potency means the concentration at half of the fitted maximal effect; on the % scale 0 is the no-effect control and ±100 the full control effect; nearly all actives have a fitted effect of over 55% in size
#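 Chicken DT40 Tdp1-/- cells complemented with human TDP1, 400 cells/well, exposed to compounds plus 20 nM camptothecin for at least 48 h at 37 C; viability read as ATP content by CellTiter-Glo luminescence.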
# * = called active by the depositor; i = inactive; u = inconclusive; x = no result given; ! = not active in a repeat. Unless noted, the call rests on the fitted dose curve; in most records, active means well fitted curve in the direction sought with a large enough effect; inconclusive means small, poorly fitted or top-dose-only effect, or another doubt; inactive means no such curve, though single readings can be large; an effect the other way counts as inactive or inconclusive.
SMILES,IL-1B inflam inh,HepG2 viability,S-ASM inh,TDP1 cell noCPT,TGFb SMAD3 inh,TDP1 cell CPT
O=C(CCCOc1ccc(Br)cc1)Nc1nnc(C2CC2)s1,0,-14%,1%,-6%,-12%,-13%
COc1cc(F)ccc1-c1csc(C(NC(C)=O)c2cccc(F)c2)n1 (stereo not given),-15,3%,x,u,13%,u
Cc1cccc(C(=O)N2CCCC(Nc3ccc(C)c(C)c3)C2)n1 (stereo not given),0,6%,2%,5%,0%,0%
O=C(Nc1ccccc1Cl)c1cc(C2CCCN(C(=O)CCc3ccccc3)C2)on1 (stereo not given),-16,-37%,x,u,6%,-30%
Cc1cc(C)cc(OCCSc2nc3ccc(NC(=O)c4ccc5c(c4)OCO5)cc3s2)c1,x,3%,x,5.2µM*,-11%,u
O=C(NC(=S)NNC(=O)c1cccs1)c1ccco1,6,-1%,4%,u,-2%,u
Cc1ccc2oc(C(=O)Nc3cc(C)on3)c(C)c2c1,-8,-16%,8%,5.8µM*,15%,-7%
Brc1ccc(/C=C2\C=Cc3ccccc32)cc1,x,-33%,x,u,-7%,u
O=S(=O)(c1ccc(Cl)cc1)c1nc(-c2cccs2)oc1SCc1ccccc1F,x,-17%,x,23µM*,-12%,16µM*
Fc1ccc(-c2nc3ccccc3c3nc4ccccc4n23)cc1,2,4%,-2%,u,-2%,u
O=C1CCCC2=C1C(c1ccco1)Nc1ccc3ccccc3c12 (stereo not given),-13,-5%,i,18µM*,-17%,21µM*
CC(C)Oc1ccc(C(=O)NC(=S)Nc2ccc(CN3CCOCC3)cc2)cc1,-27,-2%,-1%,18µM*,-24%,u
CC(C)CC1Nc2ncnc(N3CCOCC3)c2N(Cc2ccc(Br)cc2)C1=O (stereo not given),10,-1%,1%,u,u,u
COc1cc(CN2CCN(c3cccc(Cl)c3)CC2)cc(OC)c1OC,34,-4%,2%,5.8µM*,-1%,7.3µM*
O=C(Nc1ccc(N2CCN(C(=O)c3cccs3)CC2)cc1)c1ccc(Br)o1,u,1%,-3%,u,3%,u
CCOC(=O)c1cnc2ccc(OC)cc2c1NCCc1ccc(OC)c(OC)c1,-90*,-47%,382%,7.3µM*,16µM*!,6.5µM*
Cc1ccc(S(=O)(=O)NC2=C(N3CCN(Cc4ccccc4)CC3)C(=O)c3ccccc3C2=O)cc1,-11,-18%,0%,16µM*,-1%,23µM*
CCOc1ccc(N2CC(C)Cn3c2nc2c3c(=O)n(CC(=O)O)c(=O)n2C)cc1 (stereo not given),x,4%,x,1%,8%,-22%
CCCN(CCC)S(=O)(=O)c1cc(Br)cc2c1N(C(=O)CC)CC2,-10,-4%,1%,10µM*,-20%,9.2µM*
Cc1ccc2c(c1)C=CC(C#N)N2C(=O)c1ccccc1 (stereo not given),53,-18%,-11%,1.8µM*,-20%,1.6µM*
CC1=Cc2ccccc2C(C#N)N1C(=O)c1ccccc1 (stereo not given),23,-7%,2%,18µM*,-14%,21µM*
CCCn1c(SCC(=O)Nc2nc3ccccc3s2)nc2c1c(=O)n(C)c(=O)n2C,0,-16%,-12%,23µM*,1%,23µM*
Clc1nc(-c2ccccc2)ncc1Oc1ccccc1,-4,-39%,5%,12%,u,2%
